Results taken from the supplement of paper PMC10849652.
About 7,900 targets were measured; listed, in parts, are those with a hit and a random draw of the rest. About 0.6% of all pairs of compound and target were hits.

Compound: Cc1nc(Nc2n[nH]c3c2CN(C(=O)N[C@H](CN(C)C)c2ccccc2)C3(C)C)c2sccc2n1
Test: log2 fold change, soluble protein after heating vs DMSO (PISA); higher = thermal stabilisation; K562 cells, 10 uM, 30 min; active = over 0.2 and 3.5 SD of the protein, either way, in both replicates (recomputed)
How it was run: (§1)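 For each measurement, 10 μM compound was applied for 30 min to K562 cells at 2×10^6 cells/mL. Aliquots were heated for 3 min across 48°C-58°C, pooled, and extracted in PBS with 0.5% NP-40 at 4°C; the supernatant after 21,000xg for 90 min was soluble protein. This was quantified by TMTpro 16plex LC-MS/MS with channel sums equalised, and thermal stability was reported relative to control samples from duplicates, on a log2 fold-change scale.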

Chain of UniProt P04183 (P04183 whole entry, looked up): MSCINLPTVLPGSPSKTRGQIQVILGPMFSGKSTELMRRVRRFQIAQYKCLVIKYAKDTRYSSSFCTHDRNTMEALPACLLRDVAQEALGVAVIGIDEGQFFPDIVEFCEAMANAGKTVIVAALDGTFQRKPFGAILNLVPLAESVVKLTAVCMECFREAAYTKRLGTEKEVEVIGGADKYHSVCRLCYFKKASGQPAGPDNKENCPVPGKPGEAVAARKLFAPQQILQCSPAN
Chain of UniProt Q93075 (Q93075 whole entry, looked up): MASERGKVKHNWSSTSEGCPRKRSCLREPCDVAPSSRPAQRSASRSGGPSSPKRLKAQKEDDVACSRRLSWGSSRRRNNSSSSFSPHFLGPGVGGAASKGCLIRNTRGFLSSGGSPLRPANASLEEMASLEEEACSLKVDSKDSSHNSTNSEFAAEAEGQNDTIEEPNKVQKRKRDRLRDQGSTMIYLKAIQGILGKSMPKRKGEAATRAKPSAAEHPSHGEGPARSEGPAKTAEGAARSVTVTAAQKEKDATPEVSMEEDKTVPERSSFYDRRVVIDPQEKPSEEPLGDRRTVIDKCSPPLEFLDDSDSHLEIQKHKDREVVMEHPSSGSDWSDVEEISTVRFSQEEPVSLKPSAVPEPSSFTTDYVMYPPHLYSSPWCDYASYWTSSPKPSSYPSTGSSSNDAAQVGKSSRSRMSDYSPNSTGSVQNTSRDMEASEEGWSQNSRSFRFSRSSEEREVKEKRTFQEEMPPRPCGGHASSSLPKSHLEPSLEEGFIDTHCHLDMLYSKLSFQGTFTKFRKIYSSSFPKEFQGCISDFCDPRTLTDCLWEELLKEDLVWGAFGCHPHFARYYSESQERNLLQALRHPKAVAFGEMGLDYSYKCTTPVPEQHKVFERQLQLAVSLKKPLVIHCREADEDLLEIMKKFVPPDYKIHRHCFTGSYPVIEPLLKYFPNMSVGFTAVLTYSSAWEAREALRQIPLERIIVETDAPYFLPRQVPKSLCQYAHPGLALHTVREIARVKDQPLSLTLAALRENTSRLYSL
Chain of UniProt Q08945 (Q08945 whole entry, looked up): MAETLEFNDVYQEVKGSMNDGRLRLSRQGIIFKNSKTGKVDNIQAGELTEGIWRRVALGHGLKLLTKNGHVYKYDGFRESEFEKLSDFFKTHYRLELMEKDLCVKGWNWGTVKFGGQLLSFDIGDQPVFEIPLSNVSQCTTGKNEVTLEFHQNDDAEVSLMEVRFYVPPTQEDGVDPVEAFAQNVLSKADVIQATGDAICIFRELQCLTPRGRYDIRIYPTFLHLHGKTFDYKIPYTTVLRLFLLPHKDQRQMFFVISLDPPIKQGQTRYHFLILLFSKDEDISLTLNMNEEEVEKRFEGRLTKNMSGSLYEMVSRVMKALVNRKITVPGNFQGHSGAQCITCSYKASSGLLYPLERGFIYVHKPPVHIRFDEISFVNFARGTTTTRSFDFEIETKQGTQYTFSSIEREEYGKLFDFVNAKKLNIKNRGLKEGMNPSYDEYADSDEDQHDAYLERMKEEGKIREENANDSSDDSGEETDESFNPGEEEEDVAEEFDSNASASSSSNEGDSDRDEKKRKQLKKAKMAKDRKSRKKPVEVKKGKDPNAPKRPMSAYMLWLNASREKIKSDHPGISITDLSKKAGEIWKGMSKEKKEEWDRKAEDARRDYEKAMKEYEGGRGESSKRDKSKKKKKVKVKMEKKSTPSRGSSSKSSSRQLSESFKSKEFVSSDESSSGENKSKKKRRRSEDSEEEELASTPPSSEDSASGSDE
Chain of UniProt P08579 (P08579 whole entry, looked up): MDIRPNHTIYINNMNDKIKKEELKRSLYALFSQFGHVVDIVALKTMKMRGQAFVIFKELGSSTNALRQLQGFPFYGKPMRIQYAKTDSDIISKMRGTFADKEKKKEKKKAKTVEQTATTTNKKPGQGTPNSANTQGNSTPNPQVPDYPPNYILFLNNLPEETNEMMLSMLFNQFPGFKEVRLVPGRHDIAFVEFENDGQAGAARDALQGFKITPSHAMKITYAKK
Chain of UniProt P23497 (P23497 whole entry, looked up): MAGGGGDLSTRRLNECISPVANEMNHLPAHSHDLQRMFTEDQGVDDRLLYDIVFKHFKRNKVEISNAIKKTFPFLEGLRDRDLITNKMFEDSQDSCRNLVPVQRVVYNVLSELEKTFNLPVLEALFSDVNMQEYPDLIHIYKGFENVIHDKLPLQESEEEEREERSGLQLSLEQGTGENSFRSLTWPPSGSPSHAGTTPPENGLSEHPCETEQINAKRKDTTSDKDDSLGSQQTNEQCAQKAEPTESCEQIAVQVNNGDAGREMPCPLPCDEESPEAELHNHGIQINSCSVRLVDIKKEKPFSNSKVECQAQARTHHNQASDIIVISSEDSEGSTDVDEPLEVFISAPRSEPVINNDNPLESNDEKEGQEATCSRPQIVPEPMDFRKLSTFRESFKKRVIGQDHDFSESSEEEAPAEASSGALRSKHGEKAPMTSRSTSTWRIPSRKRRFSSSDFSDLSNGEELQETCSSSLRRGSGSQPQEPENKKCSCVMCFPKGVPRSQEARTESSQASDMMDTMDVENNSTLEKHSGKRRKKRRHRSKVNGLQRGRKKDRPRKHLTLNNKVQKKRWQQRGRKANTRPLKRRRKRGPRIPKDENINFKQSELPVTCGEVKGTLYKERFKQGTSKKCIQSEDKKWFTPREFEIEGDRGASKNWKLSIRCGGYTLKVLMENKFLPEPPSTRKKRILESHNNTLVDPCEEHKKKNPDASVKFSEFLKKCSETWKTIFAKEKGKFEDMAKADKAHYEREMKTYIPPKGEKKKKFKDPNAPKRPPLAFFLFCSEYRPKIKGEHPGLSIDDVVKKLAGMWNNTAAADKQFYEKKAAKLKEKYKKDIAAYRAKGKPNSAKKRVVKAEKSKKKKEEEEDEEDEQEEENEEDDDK
Chain of UniProt Q9BWG4 (Q9BWG4 whole entry, looked up): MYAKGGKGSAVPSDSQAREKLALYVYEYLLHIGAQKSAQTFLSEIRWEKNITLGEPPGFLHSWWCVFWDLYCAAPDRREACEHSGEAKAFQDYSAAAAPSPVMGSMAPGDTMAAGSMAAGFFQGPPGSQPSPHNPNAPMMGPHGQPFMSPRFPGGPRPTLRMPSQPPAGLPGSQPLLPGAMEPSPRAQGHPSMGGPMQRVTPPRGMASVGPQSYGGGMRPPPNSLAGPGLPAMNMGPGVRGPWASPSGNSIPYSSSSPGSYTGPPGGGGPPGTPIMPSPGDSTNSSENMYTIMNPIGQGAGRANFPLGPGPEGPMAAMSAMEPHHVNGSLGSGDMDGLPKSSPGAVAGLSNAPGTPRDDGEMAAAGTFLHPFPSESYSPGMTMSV
Chain of UniProt Q9NRS6 (Q9NRS6 whole entry, looked up): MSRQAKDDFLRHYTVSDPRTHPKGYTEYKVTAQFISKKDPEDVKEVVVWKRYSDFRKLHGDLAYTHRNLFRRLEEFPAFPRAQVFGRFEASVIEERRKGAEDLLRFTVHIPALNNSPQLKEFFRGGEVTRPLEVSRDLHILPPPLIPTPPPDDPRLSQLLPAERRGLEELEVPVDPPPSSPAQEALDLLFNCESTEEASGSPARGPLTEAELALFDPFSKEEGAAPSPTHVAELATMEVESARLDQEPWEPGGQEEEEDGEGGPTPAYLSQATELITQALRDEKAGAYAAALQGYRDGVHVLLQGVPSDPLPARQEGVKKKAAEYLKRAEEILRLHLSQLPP
Chain of UniProt P08047 (P08047 whole entry, looked up): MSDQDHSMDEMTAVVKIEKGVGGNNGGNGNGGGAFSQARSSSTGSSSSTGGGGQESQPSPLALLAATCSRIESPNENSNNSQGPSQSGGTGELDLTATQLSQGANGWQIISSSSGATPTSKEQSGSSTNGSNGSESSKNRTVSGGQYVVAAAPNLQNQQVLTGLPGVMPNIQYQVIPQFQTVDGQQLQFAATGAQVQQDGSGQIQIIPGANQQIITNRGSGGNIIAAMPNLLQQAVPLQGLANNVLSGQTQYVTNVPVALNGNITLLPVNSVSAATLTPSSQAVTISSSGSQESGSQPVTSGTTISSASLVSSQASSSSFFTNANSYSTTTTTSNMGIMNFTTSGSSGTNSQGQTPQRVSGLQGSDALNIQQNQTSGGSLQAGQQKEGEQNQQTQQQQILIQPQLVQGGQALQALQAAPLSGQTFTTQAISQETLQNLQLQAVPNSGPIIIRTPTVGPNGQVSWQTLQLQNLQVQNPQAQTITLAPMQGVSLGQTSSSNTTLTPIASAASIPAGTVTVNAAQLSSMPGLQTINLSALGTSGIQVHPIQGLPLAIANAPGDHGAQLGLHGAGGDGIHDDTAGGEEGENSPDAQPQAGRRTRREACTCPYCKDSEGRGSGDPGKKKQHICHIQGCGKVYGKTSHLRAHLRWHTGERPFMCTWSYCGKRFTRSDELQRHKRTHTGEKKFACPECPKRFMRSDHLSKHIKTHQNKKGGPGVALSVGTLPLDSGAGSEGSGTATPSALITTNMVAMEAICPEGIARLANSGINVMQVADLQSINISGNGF
Chain of UniProt Q9UMY4 (Q9UMY4 whole entry, looked up): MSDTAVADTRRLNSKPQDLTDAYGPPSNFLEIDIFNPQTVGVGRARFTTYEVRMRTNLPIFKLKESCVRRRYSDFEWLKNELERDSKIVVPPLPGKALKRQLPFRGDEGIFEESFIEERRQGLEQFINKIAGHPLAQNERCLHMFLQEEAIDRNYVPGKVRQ
Chain of UniProt Q5JUR7 (Q5JUR7 whole entry, looked up): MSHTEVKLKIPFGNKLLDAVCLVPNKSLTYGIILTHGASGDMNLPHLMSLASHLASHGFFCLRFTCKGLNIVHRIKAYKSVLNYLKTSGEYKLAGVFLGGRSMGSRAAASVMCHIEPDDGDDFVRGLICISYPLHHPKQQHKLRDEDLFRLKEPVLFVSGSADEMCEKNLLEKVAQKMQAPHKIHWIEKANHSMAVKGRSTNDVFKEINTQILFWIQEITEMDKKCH
Chain of UniProt O00193 (O00193 whole entry, looked up): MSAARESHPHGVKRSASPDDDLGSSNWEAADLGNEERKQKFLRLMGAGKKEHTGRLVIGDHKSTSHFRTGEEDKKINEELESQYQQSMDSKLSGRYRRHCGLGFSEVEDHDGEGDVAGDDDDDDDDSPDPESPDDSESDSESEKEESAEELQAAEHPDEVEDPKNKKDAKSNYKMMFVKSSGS

Target	log2 fold change
SMAP (UniProt O00193)	0.006 (inactive)
TGFBR1 isoform 2 (UniProt P36897)	-0.018 (inactive)
SLC7A6OS (UniProt Q96CW6)	-0.035 (inactive)
TK1 (UniProt P04183)	0.028 (inactive)
TACC2 (UniProt O95359)	0.073 (inactive)
TEX30 (UniProt Q5JUR7)	-0.095 (inactive)
TATDN2 (UniProt Q93075)	-0.217 (inactive)
STK11IP (UniProt Q8N1F8)	0.058 (inactive)
SRXN1 (UniProt Q9BYN0)	-0.088 (inactive)
SSRP1 (UniProt Q08945)	-0.175 (inactive)
STK38L (UniProt Q9Y2H1)	-0.238 (inactive)
TAF9 (UniProt Q16594)	-0.031 (inactive)
SP1 (UniProt P08047)	-0.003 (inactive)
SRPRB (UniProt Q9Y5M8)	0.026 (inactive)
SLC38A7 (UniProt Q9NVC3)	-0.023 (inactive)
SP100 isoform 4 (UniProt P23497)	-0.061 (inactive)
TK1 (UniProt K7ERV3)	-0.018 (inactive)
SLC44A2 isoform 2 (UniProt Q8IWA5)	0.008 (inactive)
TBC1D20 isoform 3 (UniProt Q96BZ9)	-0.023 (inactive)

Target	log2 fold change
SRSF6 (UniProt Q13247)	-0.813 (active)
SPIRE1 (UniProt Q08AE8)	0.063 (inactive)
SRC isoform 2 (UniProt P12931)	-0.499 (inactive)
SMG1 (UniProt Q96Q15)	-0.061 (inactive)
SRCAP (UniProt Q6ZRS2)	0.152 (inactive)
SNRPB2 (UniProt P08579)	0.048 (inactive)
STARD3 (UniProt Q14849)	0.218 (inactive)
SNX15 (UniProt Q9NRS6)	-0.17 (inactive)
TIAL1 isoform 2 (UniProt Q01085)	0.036 (inactive)
TENT5C (UniProt Q5VWP2)	0.02 (inactive)
SLC39A11 (UniProt Q8N1S5)	0.001 (inactive)
TFB2M (UniProt Q9H5Q4)	-0.024 (inactive)
SSBP4 (UniProt Q9BWG4)	0.014 (inactive)
SYNE1 (UniProt Q8NF91)	-0.281 (inactive)
SRFBP1 (UniProt Q8NEF9)	-0.031 (inactive)
STRN (UniProt O43815)	0.048 (inactive)
SYNE2 isoform 2 (UniProt Q8WXH0)	0.006 (inactive)
SNX12 isoform 1 (UniProt Q9UMY4)	-0.016 (inactive)

Compound: Cc1nc(Nc2ncc(C(=O)Nc3c(C)cccc3Cl)s2)cc(N2CCN(CCO)CC2)n1 [dasatinib]
Test: as above
How it was run: as §1

Target	log2 fold change
SMAP (UniProt O00193)	0.033 (inactive)
SLC7A6OS (UniProt Q96CW6)	0.004 (inactive)
TK1 (UniProt P04183)	0.032 (inactive)
TACC2 (UniProt O95359)	0.059 (inactive)
TEX30 (UniProt Q5JUR7)	-0.2 (inactive)
TATDN2 (UniProt Q93075)	-0.042 (inactive)
STK11IP (UniProt Q8N1F8)	-0.19 (inactive)
SSRP1 (UniProt Q08945)	-0.059 (inactive)
STK38L (UniProt Q9Y2H1)	-0.012 (inactive)
TAF9 (UniProt Q16594)	0.146 (inactive)
SP1 (UniProt P08047)	-0.005 (inactive)
SRPRB (UniProt Q9Y5M8)	-0.094 (inactive)
SP100 isoform 4 (UniProt P23497)	-0.054 (inactive)
TK1 (UniProt K7ERV3)	0.018 (inactive)
SMARCA4 (UniProt P51532)	0.118 (inactive)
SLC44A2 isoform 2 (UniProt Q8IWA5)	0.064 (inactive)

Target	log2 fold change
SRSF6 (UniProt Q13247)	0.079 (inactive)
SMG1 (UniProt Q96Q15)	-0.266 (inactive)
SRCAP (UniProt Q6ZRS2)	-0.038 (inactive)
SNRPB2 (UniProt P08579)	0.075 (inactive)
STARD3 (UniProt Q14849)	0.284 (inactive)
SNX15 (UniProt Q9NRS6)	0.206 (inactive)
TIAL1 isoform 2 (UniProt Q01085)	-0.021 (inactive)
TENT5C (UniProt Q5VWP2)	-0.122 (inactive)
SLC39A11 (UniProt Q8N1S5)	0.058 (inactive)
TFB2M (UniProt Q9H5Q4)	-0.099 (inactive)
SSBP4 (UniProt Q9BWG4)	-0.021 (inactive)
SYNE1 (UniProt Q8NF91)	-0.074 (inactive)
SRFBP1 (UniProt Q8NEF9)	0.095 (inactive)
STRN (UniProt O43815)	-0.068 (inactive)
SYNE2 isoform 2 (UniProt Q8WXH0)	-0.019 (inactive)
SNX12 isoform 1 (UniProt Q9UMY4)	-0.043 (inactive)
